# The sample as a whole holds a higher share of hits than the screen did.
# TTR transcr act: TTR transcription activators in neuroblastoma reporter cells, primary screen, cell-based, luminescence, SH-SY5Y, TTR promoter Gaussia luciferase | 100% = recombinant luciferase protein wells | activation, % at 16.7 µM | 92,000 compounds, 1.3% hits;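 active = activation above the mean of all tested compounds plus 3 SD, cut at about 9.5% in these data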;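 also: cells exposed to compounds for one day before reading; 0% = median of all test compound wells on the plate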
# HuH7 TTR inh: TTR promoter reporter inhibitors in hepatoma cells, counter-screen for TTR transcription activator project, cell-based, luminescence, HuH7 hepatoma | 1,100 compounds, 4% hits | HuH7 TTR promoter-Gaussia luciferase reporter | inhibition, % at 16.7 µM | shares compounds with TTR transcr act;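 active = average inhibition above the solvent-only control wells' mean plus 3 SD, cut at about 15% in these data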;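 also: 0% = cells with DMSO only and 100% = cells with inhibitor control FD; inhibitors lower well luminescence so higher value means more inhibition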
# TTR act confirm: TTR transcription activators, retest, confirmation, cell-based, luminescence, SH-SY5Y, triplicate; activation, % at 16.7 µM; AID 1117280, 2014; 1,100 tested, under 10 active; SHSY5Y TTR promoter Gaussia luciferase; 100% = purified Lucia enzyme wells, no cells; shares compounds with TTR transcr act;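 active = mean activation above a set limit taken from the earlier primary screen, cut at about 11% in these data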;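 also: 0% = DMSO-treated cells and 100% = recombinant Lucia luciferase without cells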
# * hit, by the source's call.
SMILES,TTR transcr act,others
O=C(N1CCc2ccccc2C1)n1cc(C(O)(c2ccccc2)c2ccccc2)nn1,-1,
O=C(NCc1ccccc1)OCCN1C(=O)CCC12CCCCC2,0,
CCSc1ccc([C@@H]2[C@H]3C(=O)N(C)C(=O)[C@H]3[C@]3(C(=O)OC)CCCCN23)cc1,-1,
CC(C)C[C@H]1CNC(=S)N1C[C@H]1CCCN1C[C@H](CC(C)C)N1C[C@H](Cc2ccc(O)cc2)N(CCc2ccccc2)C1=S,-3,
Cc1oc(-c2ccccc2)cc1C(=O)NC1CCN(Cc2ccccc2)CC1,9.8*,HuH7 TTR inh=0;TTR act confirm=0
CCC[C@H]1CC(=O)C=C(c2ccc(OC)cc2)ON1C(=O)OC(C)(C)C,0,
S=c1[nH]nc(COc2ccccc2)n1/N=C/C=C/c1ccccc1,20*,HuH7 TTR inh=-4;TTR act confirm=1
CCOC(=O)CC1C(=O)NCCN1C(=O)Nc1ccccc1 (centres undefined),18*,HuH7 TTR inh=-5;TTR act confirm=-1
Cc1nn2cc(-c3ccccc3)nc2[nH]c1=O,10*,HuH7 TTR inh=1;TTR act confirm=0
Cc1ccc(NC(=O)C2CCCCC2C(=O)O)cc1C (centres undefined),1,
Cc1nonc1OC(C)CNCCNc1ccc([N+](=O)[O-])cc1 (centres undefined),11*,HuH7 TTR inh=-20;TTR act confirm=1
CCOC(=O)[C@]12CCCC=C1N(Cc1ccc(OC)cc1)C(=O)[C@@H]2CC(=O)NCCCCc1ccccc1,0,
COc1ccc(S(=O)(=O)N2CCOC2CNC(=O)C(=O)NCc2ccccc2OC)cc1 (centres undefined),-1,
[N-]=[N+]=N[C@@H](CCN1CC[C@H](O)CCC1=O)c1ccccc1,4,
C=CCN1C(=O)[C@H](CC(=O)NCCCOCCCC)[C@@]2(C(=O)OCC)CCCC=C12,0,
O=C(CCC1CCCC1)N=C1SC2CS(=O)(=O)CC2N1c1ccccc1F (centres undefined),13*,HuH7 TTR inh=-2;TTR act confirm=-1
C#CCOCCOCCOCCNc1nc(N2CCN(C(=O)[C@H]([C@@H](C)O)n3cc(CCCCN)nn3)CC2)nc(N2CCN(C(=O)[C@H]([C@@H](C)CC)n3cc(CCCN=C(N)N)nn3)CC2)n1,7,
CCCC1CCC2(CC1)CCC2OC(=S)Nc1cccc(C(F)(F)F)c1 (centres undefined),2,
CNC(=S)NNC(=O)c1sc(-c2cc(C)on2)nc1C,14*,HuH7 TTR inh=-7;TTR act confirm=-1
COC(=O)c1ccc(Cn2ccc3ccc(-c4ccc5ccn(C(=O)c6ccccc6)c5c4)cc32)cc1,2,
COc1ccc(Cn2cc(COC(=O)N3CCCC3)nn2)cc1,0,
O=C(NCCc1ccccc1)O[C@H]1CC[C@@]23CCCN2C(=O)CCC[C@H]3C1,-1,
N/C(Cc1cccs1)=N\OC(=O)COc1ccccc1Cl,11*,HuH7 TTR inh=11;TTR act confirm=0
Cc1ccc(OCC(=O)Nc2ccc(S(=O)(=O)NC3=NCCCCC3)cc2)cc1,-1,
O=C(OCc1ccccc1)[C@H](Cc1ccccc1)NC(=O)[C@@H]1CC=C[C@@H]2CCN(CCc3ccccc3)C(=O)[C@@H]21,1,
SMILES,TTR transcr act,others
O=C(OCC#CCSc1nnc(-c2cccc3ccccc23)o1)c1sccc1Cl,0,
CN1C2=N[C@H](c3ccc(Br)cc3)CC(=O)N2/C(=C\c2ccccc2)[C@@H]1c1ccccc1,0,
CC(=O)NCCNC(=O)C1Cc2c(-c3ccc(Cl)cc3)ccnc2O1 (centres undefined),10*,
O=C(Nc1ccc(F)cc1)OCCN1CCCC12CCC(c1ccccc1)CC2 (centres undefined),0,
COc1ccc(CCNC(=O)Cn2nnc(-c3ccccc3F)n2)cc1OC,-1,
CCCn1c(C(O)c2ccc(OC)cc2)nc2ccccc21 (centres undefined),9.8*,HuH7 TTR inh=-17;TTR act confirm=0
Cc1ccc(C(=O)c2ccccc2C(=O)OCC(=O)Nc2cccc([N+](=O)[O-])c2)cc1,-2,
Cc1ccc(S(=O)(=O)N2c3ccccc3C[C@H]2CC=C(c2ccccc2)c2ccccc2)cc1,1,
COC(CNC(=O)[C@H](Cc1ccccc1)NC1(C(=O)NC2CCCCC2)CCC1)OC,1,
Cc1ccc(S(=O)(=O)N(C)C[C@H]2Oc3cc(Br)ccc3S(=O)(=O)N([C@H](C)CO)C[C@@H]2C)cc1,6,
COC(CNC(=O)[C@H](Cc1c[nH]c2ccccc12)NC1(C(=O)NCc2ccccc2)CCCCC1)OC,-2,
CN1CCc2c(sc3nc(SCC(=O)N4CCCCC4)n(-c4ccccc4)c(=O)c23)C1,8,
CCOc1ccc(OCCCCNC(C)(C)C)cc1,2,
COC(=O)[C@]12C[C@H](CC(=O)N3CCC(c4ccccc4)CC3)C(=O)N(Cc3ccc(Cl)cc3Cl)C1=C[C@H](C(C)(C)C)O[C@@H]2C,1,
COC(=O)[C@]12C[C@H](CC(=O)NCC3CCCCC3)C(=O)N(Cc3ccc(Cl)cc3Cl)C1=C[C@H](COCc1ccccc1)O[C@@H]2C,-1,
COc1ccc(CN2C(=O)[C@]3(NCCc4c3[nH]c3ccc(OC)cc43)c3cc(F)ccc32)cc1,5,
COc1ccc2cc(/C=N/NC(=O)CN(c3ccccc3OC)S(=O)(=O)c3ccccc3)c(Cl)nc2c1,0,
CCOc1ncccc1C(=O)Nc1ccccc1N1CCOCC1,-2,
O=C(OCc1cn(Cc2ccc(C(F)(F)F)cc2)nn1)N1CCCC1,-1,
CCCC[C@H]1C2CC(OC(=O)Nc3ccccc3C(F)(F)F)C(C2)[C@H]2CCCCN21 (some centres undefined),-1,
CCCC/C=C1/[C@H](c2ccccc2)N(C)C2=N[C@@H](c3ccccc3)CC(=O)N21,1,
CC(C)(C)c1ccc(CNc2nc(-c3ccccn3)nnc2-c2ccccc2)cc1,-2,
CCNC(=O)COC(=O)c1cc(=O)[nH]c2ccccc12,0,
CCCC1CCC2(CCCN2CCOC(=O)Nc2ccccc2C)CC1 (centres undefined),-2,
FC(F)(F)c1ccccc1-n1c(-c2cnccn2)n[nH]c1=S,-2,
SMILES,TTR transcr act,others
N#CCC(=O)Nc1ccc(C(=O)NNC(=O)CCN2CCN(c3ccccc3)CC2)cc1,0,
Brc1cccc(-c2nc3ccc(Br)cn3c2Cc2ccccc2)c1,22*,HuH7 TTR inh=-2;TTR act confirm=-1
C=CCN(C(=O)[C@@H](C)[C@@H](O)c1ccc2ccccc2c1)c1ccccc1,-1,
FC(F)(F)Oc1cccc(Cn2ccc3ccc(-c4ccc5ccn(Cc6ccccc6)c5c4)cc32)c1,0,
COc1ccc(/C=N/N2CCOCC2)cc1Cn1nc(C)c([N+](=O)[O-])c1C,9,
CCCCn1nc2cc(C(=O)N(CC)c3ccc(OC)cc3)ccc2c1OCC,13*,HuH7 TTR inh=-7;TTR act confirm=0
Cc1oc(=O)c(NC(=O)c2ccccc2)cc1C(C)O (centres undefined),5,
COc1ccc(NC(=O)CC2SC(N3CCCC3)=NC2=O)cc1Cl (centres undefined),6,
COC(=O)c1ccc(-c2nc(-c3cccs3)no2)cc1,13*,HuH7 TTR inh=11;TTR act confirm=-1
O=C(NCCc1csc(-c2cccnc2)n1)c1ccccc1Br,18*,HuH7 TTR inh=-17;TTR act confirm=1
Cc1cccc(Oc2ccc(C(=O)NC3CCSC3=O)cn2)c1C (centres undefined),14*,HuH7 TTR inh=-2;TTR act confirm=-1
Clc1ccccc1Cn1ccc2ccc(-c3ccc4ccn(Cc5ccccc5Cl)c4c3)cc21,0,
CCOC(=O)C1(Cc2ccc(OC)cc2)CCN(C(=O)C2CCCO2)CC1 (centres undefined),2,
